MITF inh: human MITF inhibition, primary screen | O75030 | AlphaScreen MITF homodimerization, bead proximity signal | inhibition, % at 2.6 µM | 0.91% of 650,000 active | AID 1259374; in the data active = inhibition above about 50%;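 note: 0% = vehicle wells with protein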
Target sequence (O75030 whole entry, looked up): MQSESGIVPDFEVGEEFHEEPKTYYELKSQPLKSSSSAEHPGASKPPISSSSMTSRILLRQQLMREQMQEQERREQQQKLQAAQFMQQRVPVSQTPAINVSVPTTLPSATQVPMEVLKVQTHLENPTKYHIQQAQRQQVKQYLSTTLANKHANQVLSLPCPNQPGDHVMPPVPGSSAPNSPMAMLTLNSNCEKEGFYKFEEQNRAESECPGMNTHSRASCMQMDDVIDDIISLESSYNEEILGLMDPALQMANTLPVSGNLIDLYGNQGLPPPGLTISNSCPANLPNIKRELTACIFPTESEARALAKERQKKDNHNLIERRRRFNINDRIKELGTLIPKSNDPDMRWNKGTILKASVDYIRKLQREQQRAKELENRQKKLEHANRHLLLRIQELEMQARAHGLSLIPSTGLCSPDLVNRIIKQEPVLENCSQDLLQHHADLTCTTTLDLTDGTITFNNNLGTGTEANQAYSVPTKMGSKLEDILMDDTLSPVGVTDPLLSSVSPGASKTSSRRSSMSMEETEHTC
TEAD-YAP inh: TEAD-YAP interaction inhibition | 1.4% of 640,000 active | HEK-TIYL cells, TEAD-Gal4/YAP UAS-luciferase luminescence | inhibition, % at 9.12 µM; in the data active = inhibition above about 32%;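 note: 0% = median of test compound wells and 100% = reference inhibitor wells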
FBW7 activator: activators of human E3 ligase FBW7; 0.13% of 650,000 active; Q969H0; normalized activity (activation), % at 26.1 µM; AlphaScreen FBW7–phospho-cyclin E peptide binding, activator screen; in the data active = normalized activity above about 1.9%;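 note: purified mutant Fbw7 with reduced substrate affinity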
GPR151 ag: human GPR151 activation | Q8TDV0 | PathHunter beta-arrestin GPR151 cells, luminescence | activation, % at 11.2 µM | 1% of 650,000 active | AID 1508602; in the data active = activation above about 4.9%;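 note: 0% = median of compound wells and 100% = cells with positive control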
* marks the source's active call; other numbers are inactive results; ! = a repeat was not active. Sampled rows, rich in hits. Any-hit rate of the full collection: about 3.5%.

SMILES	MITF inh	TEAD-YAP inh	FBW7 activator	GPR151 ag
Oc1ccc(/C=N/NC(=S)Nc2cccnc2)c(O)c1	119.0*	3.8	-1.3	-0.3
O=C1CCCN1CCn1cnc2c(NCc3cccnc3)nc(NCc3ccc4c(c3)OCO4)nc21	-4.8	3.7	0.1	0.9
Cc1cc(=O)n(CC(=O)NCc2csc(-c3ccccc3)n2)cn1	-3.7	-7.3	-0.1	4.2
Cc1cc(Nc2ccc(Br)cc2)nc(-n2nc(C)cc2C)n1	3.6	64.1*	0.6	0.3
N#Cc1c(/N=C\c2ccc(O)cc2O)sc2c1CCCC2	18.5	17.4	0.1	1.2
Cc1ccc(Nc2nc(-c3ccc(C)c([N+](=O)[O-])c3)cs2)cc1	25.3	-27.8	0.2	0.3
COCC(=O)N1CCCc2ccc(NS(=O)(=O)c3ccc(C)c(C)c3)cc21	17.0	15.1	-0.1	0.2
O=C(O)C1Nc2ccccc2C2C=CCC12 (centres undefined)	75.2*	-5.7	-1.9	0.3
C=CCn1c(SCc2c(C)noc2C)nc2scc(C3CC3)c2c1=O	-1.0	50.2*	0.0	0.7
CCn1c2ccccc2c2cnc(N=CN(C)C)c(C#N)c21	6.0	41.7*	-0.1	-0.5
CCn1c(C)cc(/C=C2/NC(=O)N(c3ccccc3)C2=O)c1C	1.8	33.5*	-0.1	-1.0
O=C(NC1CCCCC1)NC1(C(=O)NCCCN2CCOCC2)CCCCC1	11.2	3.0	1.9*	-0.4
Cc1csc(NC(=O)CSc2nnc(-c3ccoc3C)n2CC(C)C)n1	8.2	8.3	0.0	-1.1
COc1c(C)cc(S(=O)(=O)Nc2ccc3c(c2)N(C(=O)C2CC2)CC3)cc1C	4.7	43.1*	0.0	1.0
COC(=O)c1nnn(CC(=O)Nc2ccc(Br)cc2)c1C(=O)OC	13.2	0.9	-0.1	-1.3
Cc1cc(Nc2ccc(N3CCOCC3)cc2)nc(Nc2nc3ccccc3n2C)n1	6.8	42.1*	-0.3	1.1
Cc1nc2ccccc2n1CC1CCN(CC(=O)Nc2ccc(F)cc2F)CC1	-6.9	54.5*	0.0	-1.1
Nc1nc(SCC(=O)NC2CCCCC2)nc2sc3c(c12)CCCC3	7.0	53.4*	0.6	-1.9
N=C1SCC(=O)N1c1ncc(Cc2cccc(C(F)(F)F)c2)s1	9.7	23.3	-0.2	-2.2
CSc1ccccc1NC(=O)/C=C/c1ccc([N+](=O)[O-])o1	1.6	55.7*	-0.2	-0.7
COc1ccc(CCNC(=O)c2cnc(-c3cccc(N)c3)s2)cc1	17.3	4.8	-0.1	-0.8
Cc1ccc(C)c(/C=C2\SC(N)=NC2=O)c1	-1.8	-6.9	-0.1	-0.2
O=C(CCl)N(c1ccccc1)c1ccccc1	24.5	66.4*	-0.1	-2.5
COc1ccc(C(C)=O)cc1CC1(c2ccc3c(c2)OCO3)C(=O)Nc2ccccc21 (centres undefined)	-3.5	11.5	-0.4	0.7
c1cc2c(cc1CNCC1CCCO1)CCO2 (centres undefined)	7.3	5.8	0.2	2.2
SMILES	MITF inh	TEAD-YAP inh	FBW7 activator	GPR151 ag
O=C(O)C1Nc2c(Cl)cc(Cl)c(Cl)c2C2C=CCC12 (centres undefined)	57.7*	8.6	0.8	-0.6
COc1ccccc1N1C[C@@H]2C[C@@H](c3cccn3-c3ccccn3)N3CCC[C@@]23C1=O	-7.7	-11.1	0.0	-0.6
C/C(CC(=O)Nc1ccc(C)cc1)=N\NC(=O)c1cccc(O)c1	9.4	35.1*	0.3	-2.9
CCc1ccc(-c2nc(C(N)=O)c3[nH]c(=O)n(C(C)C)c3n2)cc1	-12.6	-7.7	-0.2	-1.0
COc1ccc(C2C3=C(Nc4ncnn42)c2ccccc2OC3c2cccs2)cc1 (centres undefined)	-9.3	-5.2	-0.1	-1.0
CSc1ccccc1NC/C=C/c1ccc([N+](=O)[O-])o1	8.0	7.0	-0.2	1.8
CN(C)CCNc1ccnc2c(-c3cc4ccccc4o3)cnn12	-1.8	67.6*	0.9	-2.1
O=C(O)c1cc(N2C(=O)C3CCCCC3C2=O)ccc1N1CCOCC1 (centres undefined)	-8.4	5.6	0.0	0.9
c1cc(CNc2ccc3ncc(-c4ccc5c(c4)OCO5)n3n2)ccn1	5.3	50.4*	-0.4	-0.2
CC(C)(C)Cc1nnc(NC(=O)CCCOc2ccccc2)s1	-9.8	-2.9	-0.1	-0.2
Cc1ccccc1C(OCCN(C)C)c1ccccc1 (centres undefined)	-14.2	6.3	1.9*!	-2.0
Cc1ccc(SCCNC(=O)CCl)cc1	-0.5	42.8*	0.0	-0.2
COc1ccc2c(c1)CC(c1nc3ccc(-c4ccnc(N)c4)cc3[nH]1)CO2 (centres undefined)	22.2	21.4	0.0	0.0
Oc1ccc(-c2cnc3ccc(NCc4ccco4)nn23)cc1	5.7	46.6*	-0.1	-0.4
COc1ccc(C2CC(=O)C3=C(C2)NC(C)=C(C(=O)OC(C)C)C3c2ccccc2OC(C)C)cc1 (centres undefined)	8.1	-7.0	2.4*	0.1
O=C(COc1cccc(Cl)c1)Nc1ccccc1[N+](=O)[O-]	-3.7	32.2*	0.0	1.6
Cc1cc(NC(=O)c2ccc(N3CCCCS3(=O)=O)cc2)ccc1Br	19.7	10.1	0.0	-0.4
O=c1cc(CN2CCCCC2)c2cc(O)ccc2o1	6.0	0.8	0.1	0.2
CCCCNc1ncnc(N)c1[N+](=O)[O-]	-1.2	20.5	0.1	3.3
CCOC(CNC(=O)c1ccc2c(c1)nc(C)n2-c1ccccc1OC)OCC	-23.2	2.5	0.0	0.0
Oc1ccc(/C=N/Nc2nc(Nc3ccccc3)nc(Nc3ccccc3)n2)c(O)c1	7.7	50.8*	-0.2	-0.1
CCOc1ccc(NC(=O)Cn2cc(C(=O)c3ccccc3)c(=O)c3cc(Cl)ccc32)cc1	5.9	2.8	2.7*	-0.9
Cc1csc(NC(=O)NCc2noc3ccccc23)n1	4.3	-0.1	-0.1	0.2
Cc1ccc(Nc2c3c(c(C#N)c4nc5ccccc5n24)CCC3)cc1C	18.8	2.1	2.2*	-0.6
Cc1cc2nc3s/c(=C/c4ccc(N5CCN(C)CC5)c([N+](=O)[O-])c4)c(=O)n3c2cc1C	-6.0	37.7*	0.0	-1.7
SMILES	MITF inh	TEAD-YAP inh	FBW7 activator	GPR151 ag
Cc1cccc(/C=C2\SC(=S)N(CCCC(=O)O)C2=O)c1	4.8	74.6*	0.9	-2.3
COc1cc(Nc2cc(N3CCCC3)c3noc4c3c2C(=O)c2ccccc2-4)cc(OC)c1OC	1.9	0.0	0.0	0.6
CSc1ccc(-c2cc(O)c3c(C)oc(C)c3c(=O)c2)cc1	15.2	5.3	-0.1	-0.2
COc1ccc(NCc2nnc(SCC(=O)NC3CCCC3)n2C)cc1	12.2	-2.4	-0.1	0.3
Cc1ccc(CNC(=O)CSc2nc(NC3CCCCC3)c3ccccc3n2)cc1	3.0	1.2	-0.1	1.4
CN(CCc1ccccn1)C1CC(=O)N(c2ccccc2)C1=O (centres undefined)	-19.2	-10.5	-0.1	-0.8
COc1ccc(NC(=O)COc2ccccc2C(C)(C)C)cc1OC	6.6	43.1*	0.1	2.6
O=C1NC(=O)N(Cc2ccco2)C(=O)/C1=C\c1ccc2c(c1)OCO2	72.4*	-12.0	-0.1	1.4

High-throughput results deposited in PubChem BioAssay by The Scripps Research Institute Molecular Screening Center.
